Assay outcomes deposited in PubChem by several laboratories.
ZTA counter: counter-screen for EBNA-1 inhibitors: inhibitors of Epstein-Barr virus ZTA | P03206 | ZTA-DNA binding, fluorescence polarization | inhibition, % at 11 µM | 0.15% of 320,000 active; in the data active = inhibition above about 33%
Target sequence (P03206 whole entry, looked up): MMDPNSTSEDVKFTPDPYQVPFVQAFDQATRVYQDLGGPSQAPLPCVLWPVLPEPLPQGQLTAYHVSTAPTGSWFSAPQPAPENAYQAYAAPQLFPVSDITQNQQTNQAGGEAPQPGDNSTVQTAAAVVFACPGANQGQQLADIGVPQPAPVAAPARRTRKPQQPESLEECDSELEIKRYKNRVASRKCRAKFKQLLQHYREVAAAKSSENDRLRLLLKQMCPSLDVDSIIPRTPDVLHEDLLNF
EBNA-1 inhibitor: blocks EBNA-1 binding to DNA. EBNA-1 DNA binding, fluorescence polarization. inhibition, % at 14.8 µM. 0.34% of 300,000 active; in the data active = inhibition above about 28%
GRIN3A LBD mod: NR3A (human) ligand-binding domain modulation; NR3A LBD differential scanning fluorimetry, Tm shift; 0% = protein alone, 100% = glycine-bound protein; Tm shift relative to glycine control, % at 25 µM; 2.5% of 340,000 active; AID 1259313;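 active = melting temperature shift of at least 10% of the positive control shift, at one fixed dose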
Rpn11 block: blocks the human proteasome subunit Rpn11; O00487; human 26S proteasome, Ub4-pepOG fluorescence polarization; 20S core pre-blocked with epoxomicin; inhibition, % at 20 µM; 0.59% of 360,000 active;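 active = inhibition at 20 µM, scaled to each plate's controls, above about 33%, limit read from the data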
Target sequence (O00487 whole entry, looked up): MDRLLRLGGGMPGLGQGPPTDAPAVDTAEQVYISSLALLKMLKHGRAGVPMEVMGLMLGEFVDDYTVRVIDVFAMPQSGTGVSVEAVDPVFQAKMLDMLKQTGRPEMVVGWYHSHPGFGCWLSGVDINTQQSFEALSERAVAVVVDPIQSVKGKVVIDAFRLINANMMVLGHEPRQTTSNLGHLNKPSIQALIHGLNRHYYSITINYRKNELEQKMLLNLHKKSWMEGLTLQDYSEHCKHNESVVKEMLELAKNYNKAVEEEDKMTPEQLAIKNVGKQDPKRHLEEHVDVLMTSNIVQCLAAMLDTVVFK
TPT1 inh: C. albicans TPT1 enzyme inhibition | 0.81% of 300,000 active | inhibition, % at 5 µM | AID 1962 | recombinant caTPT1, FP RNA substrate dephosphorylation;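 active = inhibition above the mean of all tested compounds plus 3 SD, set per screening campaign, cut at about 24% in these data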
dFosB act: activators of mouse delta FosB homodimer; activation, % at 25 µM; 0.99% of 340,000 active; P13346; purified delta FosB, TAMRA-CDK5 oligo fluorescence polarization; percent of positive-control signal above neutral wells;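 active = mean activation above about 17%, with every replicate also reaching it, limit read from the data, passing the limit was not always enough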
Numbers stand for hits; 0 = inactive; ? = inconclusive; - = not tested or not shown. The list is not random: actives were taken first. Their share in the collection is about 4.5%.

SMILES	ZTA counter	EBNA-1 inhibitor	GRIN3A LBD mod	Rpn11 block	TPT1 inh	dFosB act
O=C(Cn1nnc(-c2ccc(Cl)cc2)n1)N1CCN(C(=O)c2ccco2)CC1	0	-	0	0	-	0
COc1ccc(-c2coc3cc(O)cc(O)c3c2=O)cc1	0	0	11.9	0	0	0
COc1cc(/C=N/NC(=O)c2cccs2)ccc1OCc1ccccc1	0	0	18.8	0	0	0
Cc1ccc(S(=O)(=O)N(CC(=O)N2CCC(C)CC2)Cc2ccccc2F)cc1	0	0	13	0	0	0
COc1ccc(/C=N/NC(=O)c2cc[n+]([O-])cc2)cc1	0	0	0	0	0	0
Cc1ccccc1-c1cc(C(=O)NCc2cccc(C(F)(F)F)c2)nn1CC1CC(c2cccc([N+](=O)[O-])c2)=NO1 (stereo not given)	0	0	0	0	0	0
CCn1c(O)c2ccc(C(=O)N=NC(=O)c3ccccc3)cc2c1O	0	0	0	0	0	0
COc1ccc(-c2c(C)c3cc(O)ccc3oc2=O)cc1OC	0	0	41.6	0	0	0
CNC(=S)NNC(=O)c1sccc1OCc1ccc(C)cc1	0	0	0	0	0	0
COc1ccc(-c2csc(NC(=O)CN3C(=O)CCC3=O)n2)c(OC)c1	0	0	17.9	0	0	0
CCC(=O)Nc1nnc(SCC(=O)Nc2ccc3c(c2)OCO3)s1	0	0	28	0	0	0
Cc1ccc(NC(=O)c2cccs2)cc1[N+](=O)[O-]	0	0	0	0	0	0
COc1ccc(NC(=O)CCC(=O)OCc2ccc([N+](=O)[O-])cc2)cc1	0	0	20	0	0	0
N#C/C(=C/c1ccc(Sc2nc3ccccc3[nH]2)o1)c1ccccc1F	0	0	0	0	0	0
COc1cc(CCc2ccccc2)c(C(=O)O)c(O)c1C/C=C(/C)CCC=C(C)C	-	-	10.0	0	-	0
CCCOC(=O)c1ccc(Oc2c(-c3ccc(OCC)cc3O)n[nH]c2C)cc1	0	0	30.5	0	0	0
O=C(c1ccc(O)c(Br)c1)c1cc(Br)ccc1O	-	-	0	0	-	0
CNC(=O)Nc1ccc(C2SCCS2)cc1	0	0	0	0	0	0
Cc1ccc(-c2nn(-c3ccccc3)c3[nH]c(=O)c(CNCc4ccccc4)cc23)cc1	0	0	0	0	0	21.4
CCCN(CC(=O)Nc1ccccc1C)C(=O)C1CCN(S(=O)(=O)c2cccc(C(F)(F)F)c2)CC1	0	0	0	0	0	0
O=C(NCCc1ccc(Cl)cc1)Nc1ccc(F)cc1	0	0	0	0	0	0
O=C(Nc1ccc(N2CCCCC2)c(S(=O)(=O)Nc2ccccc2Cl)c1)c1cccnc1	-	-	0	0	-	0
COc1ccc(Nc2ncnc3sc(-c4ccccc4)cc23)cc1	0	0	16	0	0	0
O=C(Nc1ccc(F)cc1)Nc1ccc(N2CCCC2)c(S(=O)(=O)Nc2ccccc2Cl)c1	0	0	33.9	0	0	0
Cc1cc(C(=O)N/N=C/C=C/c2ccccc2)n[nH]1	0	0	0	0	0	0
SMILES	ZTA counter	EBNA-1 inhibitor	GRIN3A LBD mod	Rpn11 block	TPT1 inh	dFosB act
O=C(C(=O)N1CCCC1)c1c(-c2ccccc2)[nH]c2ccccc12	0	0	0	0	0	0
COc1ccc(C(=O)CNc2ccccc2Br)cc1	0	0	17	0	0	0
CCn1c(C2CCN(S(=O)(=O)c3ccc(OC)cc3)CC2)n[nH]c1=S	0	0	0	0	0	0
CCc1cccc2c(/C=N/NC(=O)c3cccc(S(=O)(=O)Nc4ccccc4Cl)c3)c[nH]c12	0	0	27	0	0	0
Oc1ccc(N=Nc2ccc3ccccc3c2)cc1	0	0	24	0	0	0
CCC(CC)c1nnc(NC(=O)c2ccc(N3CCCCC3)c([N+](=O)[O-])c2)s1	0	0	0	0	0	0
Cc1cccc(N2CCN(CC(=O)Nc3ccccc3[N+](=O)[O-])CC2)c1C	0	0	15	0	0	0
CC(C)(C)NS(=O)(=O)c1ccc(NC(=O)C(Sc2ccccc2)c2ccccc2)cc1 (stereo not given)	0	0	23	0	0	0
CCCN1C(=O)/C(=C\C=C2\N(CC)c3ccccc3C2(C)C)SC1=S	-	-	0	-	-	0
O=C(Nc1nc2ccc(Cl)cc2s1)c1ccc(N2CCCCC2)c([N+](=O)[O-])c1	0	0	15	0	0	?
COc1ccc(N(C(=O)Cn2nnc3ccccc32)C(C(=O)NCc2ccco2)c2ccncc2)cc1 (stereo not given)	0	0	0	0	0	0
COc1ccc(/C=C2/C(=O)C(C)(C(C)C)CCC2C)cc1 (stereo not given)	0	0	10.2	0	0	0
O=C(COc1ccccc1[N+](=O)[O-])NCCC1=CCCCC1	0	0	11	0	0	0
O=C(COC(=O)C1CC(=O)N(CCc2ccccc2)C1)c1ccc[nH]1 (stereo not given)	0	-	0	0	-	0
O=C(Nc1ccc(Br)cc1)c1cccc(S(=O)(=O)Nc2cnc3ccccc3c2)c1	0	0	41	0	0	0
COc1ccccc1N1CCN(Cc2ccc(O)c3ncccc23)CC1	0	0	0	0	0	0
CCOc1ccc(N(CC(=O)N2CCc3ccccc32)S(=O)(=O)c2c(C)noc2C)cc1	0	0	0	0	0	0
COc1ccc(-c2nc(N)n(C(=O)c3ccccc3)n2)cc1	-	-	0	0	-	0
O=C(Nc1ccc(-c2csc(Nc3ccc(Cl)cc3)n2)cc1)c1ccccc1	-	-	0	0	-	0
COc1cc(/C=C2/SC(=O)N(CC(=O)N3CCCC3)C2=O)ccc1Oc1ccc([N+](=O)[O-])cn1	0	0	13.0	0	0	0
Cc1ccc(C)c(Oc2cc(NC(=O)CCCn3nc(C)c([N+](=O)[O-])c3C)cc([N+](=O)[O-])c2)c1	0	0	16	0	0	0
O=C(Nc1ccccc1Cc1ccccc1)c1ccccc1NS(=O)(=O)c1ccc(Cl)s1	0	0	34.2	0	0	0
O=C(COc1ccc(-c2nnco2)cc1)Nc1c(F)cccc1F	0	0	14.1	0	0	0
C/C=C/c1ccc(OCC(=O)OCc2csc(CC(=O)Nc3ccccc3C)n2)c(OC)c1	0	0	0	0	0	0
c1ccc(Cn2ccnc2SCc2nnc(-c3ccccc3)o2)cc1	0	0	10.5	0	0	0
SMILES	ZTA counter	EBNA-1 inhibitor	GRIN3A LBD mod	Rpn11 block	TPT1 inh	dFosB act
CS(=O)(=O)C1=NSC2=NC(=O)/C(=C\c3ccc(-c4ccccc4)o3)C(=N)N21	0	0	-	-	0	-
Cc1ccc(C2=NN(CCC(=O)NC3CCCC3)C(=O)CC2)cc1	0	0	0	0	0	0
CCOc1ccc2nc(NC(=O)/C=C/c3ccc4c(c3)OCO4)sc2c1	0	0	35	0	0	0
Cn1nc(C(F)(F)F)c2cc(C(=O)Nc3ccc(C(F)(F)F)cc3)sc21	0	0	15	0	0	0
COC1=CC(=O)C(O)=C(CCCCCCC/C=C/CCCCCCCC2=C(O)C(=O)C=C(OC)C2=O)C1=O	0	0	25	0	0	0
Cc1ccccc1S(=O)(=O)N1[C@@H](c2ccc(F)cc2)C(C(=O)O)=CC[C@H]1c1ccc(Cl)cc1	0	0	0	0	0	0
O=C(COC(=O)c1cc2ccccc2oc1=O)Nc1ccc(F)cc1F	0	0	0	0	0	0
